Measurements taken from the supplement of paper PMC7380943.

Tests used:
[1] = test system: CLZ3 (HCA2 human fibroblast dual HR-NHEJ reporter); assay: NHEJ repair efficiency (GFP+ cells) relative to control (log10 fold); higher = more non-homologous end joining; conditions: 5 µM; doxycycline 0.5 ug/mL
[2] = test system: CLZ3 (HCA2 human fibroblast dual HR-NHEJ reporter); assay: HR repair efficiency (tdTomato+ cells) relative to control (log10 fold); higher = more homologous recombination; conditions: 5 µM; doxycycline 0.5 ug/mL
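For HR repair efficiency (tdTomato+ cells) relative to control in this document: compound given one day before doxycycline, which switches on I-SceI endonuclease expression to create double-strand breaks within the integrated reporter.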
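For NHEJ repair efficiency (GFP+ cells) relative to control in this document: compound given one day ahead of doxycycline, which switches on I-SceI endonuclease to cut the chromosomally integrated reporter and create DSBs.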

Compound	NHEJ repair efficiency (log10) [1]	HR repair efficiency (log10) [2]
C=C1CC[C@@H]2[C@](C)(CO)[C@H](O)CC[C@@]2(C)[C@@H]1C/C=C1/C(=O)OC[C@H]1O [Andrographolide]	0.0511	0.266
O=C(/C=C/c1ccc(O)c(O)c1)O[C@@H]1CC(O)(C(=O)O)C[C@@H](OC(=O)/C=C/c2ccc(O)c(O)c2)C1O (stereo partly specified) [Isochlorogenic acid A]	0.0485	0.0109
COc1cc2c(cc1OC)-c1cc3ccc4c(c3c[n+]1CC2)OCO4 [Epiberberine]	-0.03	0.05
O=C(O)/C=C/C(=O)O [Fumaric Acid]	0.0532	0.136
C=C(CCC=C(C)C)[C@H]1CC[C@]2(C)[C@@H]1[C@H](O)C[C@@H]1[C@@]3(C)CC[C@H](O)C(C)(C)[C@@H]3[C@@H](O[C@@H]3O[C@H](CO)[C@@H](O)[C@H](O)[C@H]3O)C[C@]12C [Ginsenoside Rk3]	0.000935	0.0532
CC(C)(O[C@@H]1O[C@H](CO)[C@@H](O)[C@H](O)[C@H]1O)[C@H]1Cc2cc3ccc(=O)oc3cc2O1 [Nodakenin]	-0.0969	0.0112
COc1cc2ccc(=O)oc2c(O[C@@H]2O[C@H](CO)[C@@H](O)[C@H](O)[C@H]2O)c1O [Fraxin;Fraxoside; Paviin]	0.0655	0.0876
O=C(O)c1cc(O)c2c(c1)[C@H]([C@H]1c3cc(C(=O)O)cc(O)c3C(=O)c3c(O[C@@H]4O[C@H](CO)[C@@H](O)[C@H](O)[C@H]4O)cccc31)c1cccc(O[C@@H]3O[C@H](CO)[C@@H](O)[C@H](O)[C@H]3O)c1C2=O [Sennoside A]	0.0438	0.131
